The source made the active and inactive calls.

From PubChem BioAssay come the findings set out here.

Assay [1] has as its system Human papillomavirus type 1a protein E7 (residues 44-93). Briefly: small molecules binding HPV E7 44-93 – biochemical, small-molecule microarray, residues 44-93, 635 nm fluorescence, primary screen (AID 1108).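 Further: E7 fragment applied at 1 µg/mL in TBST for 1 h at 4 C; score combines spot fluorescence with its signal to noise ratio.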 The settings on record: fluorescence 635 nm, higher = more signal.
A short description of assay [2]: hepatitis C replication reporter changes, two-sided – Huh7 cells, luciferase reporter, HCV replication inhibitor project, primary screen (AID 1109).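 Further: huh7 hepatoma cells harbouring a luciferase neomycin HCV replicon reporter; luciferase luminescence as measure of HCV replicon replication; test concentration not given here.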 The settings on record: Huh7 HCV replicon luciferase reporter, 48 h; higher = more signal. For orientation: Reporter assays use an easily measured gene product as a stand-in for the process of interest.
The target in assay [3] is Left-right determination factor 2 (Homo sapiens) (UniProt O00292). Briefly: small molecules binding LEFTY2 protein – biochemical, small-molecule microarray, 635 nm fluorescence scan, primary screen (AID 1110). Particulars: higher = more signal.
The target of assay [4] is Calmodulin-1 (Homo sapiens) (UniProt P0DP23). Briefly: small molecules binding calmodulin-1 with EGTA – biochemical, small-molecule microarray, Cy5-labelled CALM1, profiling panel (AID 1111).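 Further: labelled calmodulin applied in Tris saline Tween buffer holding calcium plus EGTA and DTT.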 The settings on record: Cy5-CALM1 binding fluorescence, higher = more signal.
The target is the same in assay [5]. Briefly: small molecules binding Ca-loaded calmodulin-1 – biochemical, small-molecule microarray, Cy5-labelled CALM1, plus calcium, artefact control for SMM control-protein annotation, profiling panel (AID 1112).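 Further: score merges spot fluorescence with signal to noise from triplicate slides.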 The settings on record: Cy5-CALM1 binding fluorescence, higher = more signal.
The nature of assay [6]: probe aWnt5a binding to arrayed compounds – biochemical, biotinylated probe, 635/667 nm fluorescence, primary screen (AID 1113).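 Further: score merges 667 nm fluorescence intensity with signal-to-noise per printed feature.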 The settings on record: small-molecule microarray, higher = more signal.
A short description of assay [7]: probe aShh binding to arrayed compounds – biochemical, biotinylated probe, 635/667 nm fluorescence, primary screen (AID 1114).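 Further: probe is biotin-labelled aShh protein from a stem cell growth factor screen; measures binding of labelled protein to compounds printed on the slide; score merges feature fluorescence at 667 nm with signal-to-noise.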 The settings on record: small-molecule microarray, higher = more signal.
Assay [8] can be described thus: probe aNog binding to arrayed compounds – biochemical, biotinylated probe, 635/667 nm fluorescence, primary screen (AID 1115).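 Further: probe is biotinylated aNog protein used at 0.15 µg/mL for 1 h at 4 C; z-score combines 667 nm fluorescence of each spot with its signal to noise.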 The settings on record: small-molecule microarray, higher = more signal.
Assay [9] addresses Torsin-1A-interacting protein 1 (Homo sapiens) (UniProt Q5JTV8). The assay is described as follows: compound microarray binding of lysate hLAP1 – cell lysate, small-molecule microarray, COS7 lysate, 635/667 nm fluorescence, primary screen (AID 1116). The settings on record: 635 nm fluorescence, higher = more signal.
Assay [10] addresses Alpha-bungarotoxin (Bungarus multicinctus) (UniProt P60615). The assay is described as follows: compounds binding labelled alpha-BTX control protein – biochemical, small-molecule microarray, Alexa647 label, 635/667 nm fluorescence, artefact control for SMM control protein annotation, profiling panel (AID 1117). Particulars: alpha-BTX-A647 binding fluorescence, higher = more signal.

The target of the next assay is Albumin (Bos taurus) (UniProt P02769). Briefly: compounds binding labelled BSA control protein – biochemical, small-molecule microarray, Alexa647 label, 635/667 nm fluorescence, artefact control for SMM control protein annotation, profiling panel (AID 1118).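 Further: score merges 667 nm emission intensity and signal-to-noise per printed compound spot.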 The settings on record: BSA-A647 binding, fluorescence 635 nm, higher = more signal.
A short description of assay [11]: probe aXIP binding to arrayed compounds – biochemical, NeuroSMM set, 635/667 nm fluorescence, primary screen (AID 1119).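 Further: probe is the protein aXip251-270 applied at 1 µg/mL to compound-printed slides; binding of probe to printed compounds measured as 667 nm fluorescence plus signal to noise.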 Particulars: small-molecule microarray, higher = more signal, called active from +8 up or from −8 down.
Assay [12] can be described thus: probe aNOTCH3 binding on compound microarray – biochemical, small-molecule microarray, 635/667 nm fluorescence, primary screen (AID 1120).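 Further: probe is a biotin-tagged antibody raised against NOTCH3 rather than NOTCH3 protein; score merges spot fluorescence near 667 nm with spot signal to noise.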 Particulars: higher = more signal.
The nature of assay [13]: probe aNOTCH2 binding on compound microarray – biochemical, small-molecule microarray, 635/667 nm fluorescence, primary screen (AID 1121).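 Further: score merges feature fluorescence read at 667 nm with its signal to noise.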 Particulars: higher = more signal.
For assay [14], the target named is Carbonic anhydrase 2 (Homo sapiens) (UniProt P00918). The assay is described as follows: compounds binding carbonic anhydrase 2 – biochemical, small-molecule microarray, Alexa647-labelled CAII, profiling panel (AID 1122). The settings on record: CAII-A647 binding fluorescence, higher = more signal.
The nature of assay [15]: COS7 lysate on small-molecule microarray, probe aHis, 635 nm (AID 1123).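 Further: z-score combines 667nm fluorescence intensity with signal-to-noise per printed compound spot.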 The settings on record: COS7 cell lysate, fluorescence, higher = more signal.
A short description of assay [16]: probe aLAP1 signal on lysate-treated microarray – cell lysate, small-molecule microarray, COS7 lysate, primary screen (AID 1124).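 Further: lysate comes from COS7 cells expressing LAP1 and is applied at 0.3 µg/mL; score merges spot fluorescence near 667 nm with signal-to-noise over triplicate slides.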 Particulars: probe aLAP1, fluorescence, higher = more signal.
The next assay has as its system Sam68 (KHDRBS1). The assay is described as follows: compounds binding KHDRBS1 protein – biochemical, small-molecule microarray, 635 nm fluorescence, primary screen (AID 1125).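 Further: score merges 667 nm channel intensity with signal to noise over triplicate slides.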 The settings on record: higher = more signal.
Assay [17] deals with Chordin-like protein 2 (CHRDL2). The assay is described as follows: compounds binding chordin-like 2 – biochemical, small-molecule microarray, 635 nm fluorescence, primary screen (AID 1126).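 Further: printed compound slides probed with Chrdl2 protein at 4 µg/mL for 1 h at 4 C; score merges 667 nm emission intensity with signal to noise over three replicate slides.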 Particulars: fluorescence 635 nm, higher = more signal.
Assay [18] deals with Concanavalin-A (Canavalia ensiformis) (UniProt P02866). Briefly: compounds binding concanavalin A lectin – biochemical, small-molecule microarray, Alexa647 label, 635 nm, artefact control for SMM control protein annotation, primary screen (AID 1127).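 Further: z combines 667 nm emission intensity with signal-to-noise across three replicate slides.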 Particulars: ConA-A647 binding fluorescence, higher = more signal.
Chain of Concanavalin-A (Canavalia ensiformis) (P02866 whole entry, looked up): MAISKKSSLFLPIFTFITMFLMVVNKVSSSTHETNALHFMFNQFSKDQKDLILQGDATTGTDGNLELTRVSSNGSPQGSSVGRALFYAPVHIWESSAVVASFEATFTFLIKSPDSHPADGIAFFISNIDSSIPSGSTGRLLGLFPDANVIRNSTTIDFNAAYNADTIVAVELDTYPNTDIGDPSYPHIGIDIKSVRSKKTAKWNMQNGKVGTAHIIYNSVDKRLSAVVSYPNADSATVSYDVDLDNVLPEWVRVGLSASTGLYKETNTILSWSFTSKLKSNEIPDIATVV

Chain of Left-right determination factor 2 (Homo sapiens) (O00292 whole entry, looked up): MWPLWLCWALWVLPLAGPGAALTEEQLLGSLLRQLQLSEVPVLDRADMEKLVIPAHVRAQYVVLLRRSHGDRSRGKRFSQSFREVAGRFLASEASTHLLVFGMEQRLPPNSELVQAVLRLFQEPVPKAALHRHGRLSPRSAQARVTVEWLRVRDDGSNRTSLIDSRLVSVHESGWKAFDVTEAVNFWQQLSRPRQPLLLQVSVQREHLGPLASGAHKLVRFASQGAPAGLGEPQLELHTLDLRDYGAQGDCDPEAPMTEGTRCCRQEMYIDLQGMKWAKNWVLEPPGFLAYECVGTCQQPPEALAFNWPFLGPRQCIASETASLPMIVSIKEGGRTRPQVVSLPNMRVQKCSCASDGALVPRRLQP
Chain of Alpha-bungarotoxin (Bungarus multicinctus) (P60615 whole entry, looked up): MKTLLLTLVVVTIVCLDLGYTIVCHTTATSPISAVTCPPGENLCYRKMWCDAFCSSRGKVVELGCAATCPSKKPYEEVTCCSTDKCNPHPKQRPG
Chain of Torsin-1A-interacting protein 1 (Homo sapiens) (Q5JTV8 whole entry, looked up): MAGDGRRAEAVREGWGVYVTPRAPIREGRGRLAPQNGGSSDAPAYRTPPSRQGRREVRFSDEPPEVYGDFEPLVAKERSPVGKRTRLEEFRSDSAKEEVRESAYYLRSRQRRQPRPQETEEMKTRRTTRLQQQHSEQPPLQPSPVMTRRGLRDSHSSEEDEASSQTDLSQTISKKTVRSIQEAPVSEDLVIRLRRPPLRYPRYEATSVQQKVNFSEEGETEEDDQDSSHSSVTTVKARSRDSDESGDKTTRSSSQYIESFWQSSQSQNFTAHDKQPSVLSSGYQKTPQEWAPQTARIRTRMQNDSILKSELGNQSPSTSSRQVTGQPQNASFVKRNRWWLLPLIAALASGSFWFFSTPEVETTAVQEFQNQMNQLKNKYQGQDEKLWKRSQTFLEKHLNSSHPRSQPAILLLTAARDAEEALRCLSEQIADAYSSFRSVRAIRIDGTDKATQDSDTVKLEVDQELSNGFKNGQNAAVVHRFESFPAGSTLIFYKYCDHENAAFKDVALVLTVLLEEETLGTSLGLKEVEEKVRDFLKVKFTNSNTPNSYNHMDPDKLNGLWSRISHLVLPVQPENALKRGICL
Chain of Albumin (Bos taurus) (P02769 whole entry, looked up): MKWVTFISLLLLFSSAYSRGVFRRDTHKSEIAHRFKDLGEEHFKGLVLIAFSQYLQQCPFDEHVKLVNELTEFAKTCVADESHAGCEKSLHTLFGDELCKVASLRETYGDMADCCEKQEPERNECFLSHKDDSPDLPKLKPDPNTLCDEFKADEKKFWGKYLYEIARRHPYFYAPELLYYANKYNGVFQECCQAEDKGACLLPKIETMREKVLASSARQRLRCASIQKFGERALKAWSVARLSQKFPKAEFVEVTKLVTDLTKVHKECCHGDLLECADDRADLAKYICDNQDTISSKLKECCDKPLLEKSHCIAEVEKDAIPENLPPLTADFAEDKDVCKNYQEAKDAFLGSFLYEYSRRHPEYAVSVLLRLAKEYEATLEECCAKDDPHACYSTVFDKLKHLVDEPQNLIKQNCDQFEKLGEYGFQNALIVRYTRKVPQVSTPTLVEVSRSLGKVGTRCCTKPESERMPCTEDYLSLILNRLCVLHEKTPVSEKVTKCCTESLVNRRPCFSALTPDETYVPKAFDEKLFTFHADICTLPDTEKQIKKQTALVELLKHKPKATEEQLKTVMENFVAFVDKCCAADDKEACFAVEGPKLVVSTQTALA

As to `O=C(NCCN1CCOCC1)[C@@H]1c2ccccc2C(=O)N(Cc2cc(C(F)(F)F)cc(C(F)(F)F)c2)[C@H]1c1ccc(CO)cc1`, the composite z-score in assay [1] was 1.35; in assay [3], -0.775; in assay [4] it was -0.253; in assay [5] it was -0.198; in assay [6] it was -0.0161; in assay [7] it was 0.123. For the same compound, the composite z-score is 0.0763 in [8]; -0.729 in assay [9]; 2.1 in [10]; -0.32 with Albumin (Bos taurus); -0.292 in assay [12]; -0.101 in [13]. Also, the composite z-score is 0.699 in assay [14]; 1.61 in [15]; 0.501 in [16]; 0.687 in the assay on Sam68 (KHDRBS1); -1.67 in assay [17]; 0.412 in [18]. The compound further yielded a z-score in assay [2] of -1.16. The composite Z-score in [11] is -0.253 (inactive).

Regarding `COC(=O)C(CC#Cc1ccc2c(c1)[C@]1(C(=O)N2)[C@H](c2ccc(O)cc2)N2[C@H](c3ccccc3)[C@H](c3ccccc3)OC(=O)[C@H]2[C@@H]1C(=O)N1CCN(c2ncccn2)CC1)C(=O)OC`, the composite z-score is 0.584 in [1]; -0.0195 in assay [3]; 1.1 in assay [4]; -0.0671 in [5]; -0.0748 in [6]; -0.0143 in [7]. Also, the composite z-score in assay [8] was found to be 0.36; in assay [9] it was 0.683; in assay [10], 2.4; in the assay with Albumin (Bos taurus), 0.518; in assay [12], 0.166; in assay [13], 0.0669. Also, the composite z-score came out at 0.476 in assay [14]; 2.47 in assay [15]; 0.415 in assay [16]; 1.28 with Sam68 (KHDRBS1); 0.0801 in [17]; 1.11 in assay [18]. This compound also returned a z-score in assay [2] of -0.305. In addition, the composite Z-score in assay [11] was 0.471 (inactive).

Regarding `O=C(CS)NCCCCCNC(=O)[C@H]1C[C@H]2C(=O)NCC(=O)N2[C@H]1c1cccc(OCCO)c1`, the composite z-score in assay [1] is -1.02; in [3], -0.356; in [4], -0.213; in [5], 0.787; in assay [6], -0.152; in [7], 0.294. The composite z-score is -0.311 in assay [8]; -0.631 in [9]; 0.854 in [10]; -0.221 in the assay with Albumin (Bos taurus); -0.249 in assay [12]; -0.164 in assay [13]. Moreover, the composite z-score in [14] was 0.728; in assay [15], 0.0504; in assay [16] it was -0.442; in the assay on Sam68 (KHDRBS1), -0.956; in [17] it was 0.577; in assay [18], 0.687. In addition, the z-score in assay [2] was 1.34. In [11], the composite Z-score is -0.269 (inactive).

`O=C(CS)NCCCCCNC(=O)[C@@H]1C[C@@H]2C(=O)NCC(=O)N2[C@@H]1c1ccc(O)cc1`: the composite z-score in assay [1] is 0.722; in [3], 0.31; in assay [4] it was -0.0523; in assay [5], -0.109; in [6], -0.165; in assay [7], -0.0709. Moreover, the composite z-score is -0.122 in [8]; -0.0104 in assay [9]; -0.581 in [10]; -0.911 in the assay with Albumin (Bos taurus); -0.189 in assay [12]; -0.213 in assay [13]. Further, the composite z-score in assay [14] is 0.552; in [15], 0.559; in [16], 0.144; with Sam68 (KHDRBS1), 0.692; in [17], 0.616; in [18], 0.53. Besides, the z-score in assay [2] is 0.627. Also, the composite Z-score in assay [11] is 2 (inactive).

For `CO[C@H]1O[C@H](CO)[C@@H](OC(=O)Nc2cccc(F)c2)[C@H](OC(=O)Nc2ccccc2)[C@H]1OC(=O)Nc1ccccc1`, the composite z-score was 1.52 in assay [1]; 0.238 in assay [3]; 0.183 in assay [4]; -0.467 in assay [5]; -0.0222 in [6]; 0.536 in assay [7]. Further, the composite z-score in assay [8] was 0.919; in assay [9], 1.29; in assay [10], 1.53; in the assay with Albumin (Bos taurus), -0.225; in assay [12], 0.146; in assay [13], -0.0664. The composite z-score in [14] came to 0.65; in assay [15], 1.24; in [16], 0.168; in the assay with Sam68 (KHDRBS1) it was 1.29; in assay [17], 0.323; in assay [18], 0.899. The compound also registered a z-score in assay [2] of -3.16. The composite Z-score in [11] is 0.0063 (inactive).

`CC(C)CNC(=O)[C@@]1(Cc2ccccc2I)c2ccccc2C(=O)N(Cc2ccccc2C(F)(F)F)[C@H]1c1ccc(CO)cc1`: the composite z-score in assay [1] was 0.476; in [3] it was -1.3; in assay [4] it was -0.512; in assay [5] it was -0.157; in assay [6], -0.176; in assay [7] it was 1.98. The composite z-score was 0.978 in [8]; 0.146 in [9]; -0.124 in assay [10]; 0.212 with Albumin (Bos taurus); -0.234 in assay [12]; 0.0344 in [13]. Further, the composite z-score in [14] is 0.417; in assay [15] it was 0.959; in assay [16], 0.393; in the assay with Sam68 (KHDRBS1), 0.432; in assay [17], -0.731; in assay [18], -0.0801. Further, the z-score in assay [2] was -0.908. The composite Z-score in assay [11] is 0.117 (inactive).
